Sampled rows, rich in hits. Any-hit rate of the full collection: about 5.1%.
Tau ThT inhib = qHTS for Inhibitors of Tau Fibril Formation, Thioflavin T Binding; Potency, µM (doses to about 57.4 µM), for inactives: at the top dose activity, negative = inhibition, actives largely listed as inhibitors; 270,000 tested, 2.1% active; AID 1460, 2008; recombinant tau K18 P301L, heparin-induced fibrillization, ThT fluorescence; note: potency is the fitted concentration of half-maximal effect; nearly all actives have a fitted effect of over 55% in size
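In this qHTS, human K18 P301L tau is incubated with compound and heparin for 6 hr at 37 C, and Thioflavin T fluorescence then reports fibril load.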
Tau fibril FP = qHTS for Inhibitors of Tau Fibril Formation, Fluorescence Polarization; K18 P301L tau heparin fibrillization, Alexa594 FP, 6 h; 280,000 tested, 0.39% active; Potency, µM (titrated, usually from 57.7 µM), without a hit: at the top dose activity, negative = inhibition, usual class: inhibitors; note: potency is the fitted concentration of half-maximal effect; nearly all actives have a fitted effect of over 55% in size
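FP of Alexa 594-tau after heparin (20 uM) induction. Substrate: human K18 P301L, 15 uM unlabeled, 0.24 uM labeled. Buffer 100 mM sodium acetate pH 7. 6 hr, 37 C.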
Tau fluor cs = Counterscreen qHTS for Inhibitors of Tau Fibril Formation, Fluorescence Polarization; tau K18 P301L Alexa594 fluorescence, heparin fibrillization; Potency, µM (top dose mostly 57.7 µM), without a hit: at the top dose activity change, negative = decrease; 280,000 tested, 0.93% active; AID 1463, 2008; note: potency is the fitted concentration of half-maximal effect; nearly all actives have a fitted effect of over 55% in size
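Human tau K18 P301L (15 uM unlabeled, 0.24 uM Alexa 594-labeled) in 100 mM sodium acetate pH 7 with 20 uM heparin, 6 hr at 37 C. ThT 30 uM added, 1 hr ambient; Alexa 594 FP and total fluorescence read at 555/632 nm.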
NPSR antag = qHTS Assay for Antagonists of the Neuropeptide S Receptor: cAMP Signal Transduction; CHO-NPSR cells, cAMP TR-FRET, antagonist mode; Potency, µM (top dose mostly 38.3 µM), for inactives: top-dose activity change, negative = inhibition, usual class: inhibitors; Q6W5P4; 220,000 tested, 1% active; note: potency is the fitted concentration of half-maximal effect; nearly all actives have a fitted effect of over 50% in size
Target sequence (Q6W5P4 whole entry, looked up): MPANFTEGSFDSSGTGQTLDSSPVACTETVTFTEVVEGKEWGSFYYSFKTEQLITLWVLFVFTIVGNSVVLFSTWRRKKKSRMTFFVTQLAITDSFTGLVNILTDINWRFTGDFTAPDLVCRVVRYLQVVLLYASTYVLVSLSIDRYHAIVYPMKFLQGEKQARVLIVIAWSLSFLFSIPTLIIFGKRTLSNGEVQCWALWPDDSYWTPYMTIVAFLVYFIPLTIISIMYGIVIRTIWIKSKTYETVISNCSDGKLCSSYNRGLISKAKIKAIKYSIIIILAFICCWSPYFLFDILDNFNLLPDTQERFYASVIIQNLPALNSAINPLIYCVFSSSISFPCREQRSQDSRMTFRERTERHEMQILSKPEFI
PNC assembly inh = High Content Assay for Compounds that inhibit the Assembly of the Perinucleolar Compartment; PC3M PTB-GFP, PNC prevalence imaging, 16 h; stronger effect = lower value; activity change (PNC), negative = inhibition, % at 10 µM; 140,000 tested, 3.1% active; AID 2417, 2010;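 active = readout at or below -70, meaning at least 70% loss of cells showing the perinucleolar compartment, a nuclear body marking cancer cells; inconclusive = readout between -30 and a set limit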;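 note: plate controls were DMSO wells for no effect and camptothecin positive control wells for full effect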
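Compounds are pinned in duplicate onto adhered PC3M cells stably expressing GFP-tagged PTB and incubated 16 h at 37 C. Cells are then fixed, nuclei stained with Hoechst, and PNC-positive cells counted.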
JMJD2E inh = qHTS Assay for Inhibitors of Human Jumonji Domain Containing 2E (JMJD2E). Potency, µM (highest dose often 57.1 µM), without a hit: top-dose activity change, negative = inhibition, most hits filed as inhibitors. JMJD2E catalytic domain, FDH-coupled NADH fluorescence (FDH is formaldehyde dehydrogenase). AID 2147, 2009. Lysine-specific demethylase 4E (Homo sapiens), B2RXH2. 230,000 tested, 1.6% active; active = well fitted inhibition curve with a large enough effect, not every such curve was filed as active; inconclusive = small, poorly fitted or top-dose-only effect, or another doubt; inactive = no such curve, though single readings can be large or run the other way;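 note: potency is the fitted concentration of half-maximal effect; 0% = wells with enzyme and -100% = buffer wells without enzyme; nearly all actives have a fitted effect of over 50% in size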
Target sequence (B2RXH2 1-337 limits assumed): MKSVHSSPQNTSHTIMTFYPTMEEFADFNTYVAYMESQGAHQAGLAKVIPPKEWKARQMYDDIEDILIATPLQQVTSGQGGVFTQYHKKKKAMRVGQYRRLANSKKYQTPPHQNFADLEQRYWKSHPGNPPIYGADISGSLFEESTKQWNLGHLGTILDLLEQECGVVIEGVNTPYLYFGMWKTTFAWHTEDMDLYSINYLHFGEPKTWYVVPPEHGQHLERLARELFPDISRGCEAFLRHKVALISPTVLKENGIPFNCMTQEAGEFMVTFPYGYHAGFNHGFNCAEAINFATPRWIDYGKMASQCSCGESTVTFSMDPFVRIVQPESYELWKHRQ
Active calls of the source: *; ? = inconclusive; . = no result given; [ ] = remark or other dose. Unless noted, calls come from the whole dose curve; as a rule, active = well fitted curve in the direction sought with a large enough effect; inconclusive = small, poorly fitted or top-dose-only effect, or another doubt; inactive = no such curve, though single readings can be large; an effect the other way counts as inactive or inconclusive. Unless noted, % is set by controls: 0 for no effect and ±100 for the full control effect.

SMILES | Tau ThT inhib | Tau fibril FP | Tau fluor cs | NPSR antag | PNC assembly inh | JMJD2E inh
Cc1occc(=O)c1OC(=O)Nc1ccc(Cl)c(Cl)c1 | ? | ? | ? | -10% | -113* | -19%
CCOc1ccc(-c2nc(CCl)cs2)cc1 | ? | 1% | -11% | -3% | . | ?
COC(=O)c1cc(NC(=O)c2ccc(OC)cc2)c(=O)oc1C | ? | 2% | -6% | 2% | . | -4%
O=C(O)c1ccccc1C(=O)N(Cc1ccccc1)Cc1ccccc1 | -17% | 11% | -9% | -11%[46.1 µM] | 15 | 3%
CCOc1ccc(CCNC(=O)CCCc2nnc3n(CC)c(=O)c4sccc4n23)cc1 | 1% | -2% | -2% | . | . | .
CCN(CC)c1ccc(-n2cc3c(=O)n(C)c(=O)n(C)c3c2)cc1 | 5µM* | 6% | ? | -8%[46.1 µM] | 11 | ?
O=C(N/N=C\c1ccc([N+](=O)[O-])o1)c1cncc(Br)c1 | . | 1% | -5% | -44% | . | -1%
CCCn1c(SCC(=O)Nc2nc3ccccc3s2)nc2c1c(=O)n(C)c(=O)n2C | -14% | -13% | -17% | -19%[46.1 µM] | -111* | 8%
Cc1ccc2[nH]c(-c3cccc(N)c3)cc2c1 | 10µM* | ? | 14µM*[quencher] | -8%[46.1 µM] | ? | ?
COc1ccc(NC(=O)CSc2nc(-c3ccccc3)cc(-c3cc(OC)c(OC)c(OC)c3)c2C#N)c(OC)c1 | -7% | -10% | -20% | . | . | .
Cc1cccc(NC(=O)CN2C(=O)C3(SCC(=O)N3c3ccccc3)c3ccccc32)c1 (stereo not given) | -2% | -8% | -23% | . | . | .
CC(=O)c1ccc(S(=O)(=O)N2CCn3cccc3C2c2ccccc2F)cc1 (stereo not given) | -4% | -12% | -28% | . | . | .
O=[N+]([O-])c1ccc(/C([O-])=C(/C(=S)NCc2ccco2)[n+]2ccccc2)cc1 | 25µM* | ? | -21% | -7% | . | 14µM*
N#Cc1c(N2CCN(c3ccc(F)cc3)CC2)nc(N)c2c(N)nc3c(c12)CC(=O)N3C1CC1 | 9% | 11% | 7% | -10% | . | -6%
C/C(=N\Nc1nc(C)cc(C)n1)c1ccc(C)o1 | -1% | 0% | 8% | 3% | . | -2%
COc1ccccc1CNC(=O)Cn1c(=O)nc(-c2ccccc2)c2ccccc21 | -3% | -5% | -5% | . | . | .
CCC(NC(=O)C1CCC1)c1ccccc1 (stereo not given) | 2% | 2% | 6% | 2%[46.1 µM] | -100* | 6%
CCCOc1c(Br)cc(C2C3=C(CCCC3=O)N(C)C3=C2C(=O)CCC3)cc1OC | -8% | -4% | -5% | -7% | -98* | -5%
CC(CC1C(C#N)=C(N)SC(N)=C1C#N)c1ccccc1 (stereo not given) | ? | -10% | -15% | -5%[46.1 µM] | 16 | 22µM*
CS(=O)(=O)N(Cc1ccccc1)c1ccc(C(=O)Nc2cccnc2)cc1 | 2% | -4% | -6% | -9%[46.1 µM] | -100* | 5%
c1ccc(-c2ccccc2-c2nc(-c3cccnc3)no2)cc1 | ? | -2% | -12% | -7%[46.1 µM] | -101* | -7%
CC(=O)[C@@H]1[C@@H]2C(=O)N(Cc3ccccc3)C(=O)[C@@H]2C2c3ccccc3C=CN21 (stereo not given in full) | ? | -14% | -20% | -1%[46.1 µM] | -19 | -25%
CC(C)Cn1nnnc1S(=O)(=O)Cc1ccccc1 | -5% | ? | -1% | . | . | 7%
CC1(CCc2ccccc2)NC(=S)N(c2ccc(Cl)cc2)N1 (stereo not given) | ? | 7% | ? | -28% | -5 | -15%
Cc1cc(C(C)(C)C)oc1C(=O)N(CC(=O)NC1CCCC1)Cc1ccccc1Cl | ? | -1% | -15% | 7.9µM* | -12 | 2%
SMILES | Tau ThT inhib | Tau fibril FP | Tau fluor cs | NPSR antag | PNC assembly inh | JMJD2E inh
COC(=O)CCC(=O)OC1(C)C(=O)C2=CN(CCCCO)C(c3ccc(OC)cc3)=CC2=C(Br)C1=O (stereo not given) | 15%[11.5 µM] | 6%[11.6 µM] | 6%[11.6 µM] | . | . | -9%[11.4 µM]
CCN1CCc2nc3sc(C(=O)c4ccccc4)c(N)c3cc2C1 | 8.9µM* | -12% | 16µM*[quencher] | . | . | .
COC(C(=O)NC1CC1)c1ccccc1 (stereo not given) | 3% | 3% | 5% | 12% | -114* | 2%
Oc1ccc(N=Nc2ccc3c(c2)OCCO3)c2cccnc12 | 2µM* | ? | ? | -20% | . | ?
CCOC(=O)c1ccc(CN(Cc2ccc(C)cc2)S(=O)(=O)c2ccc(NC(C)=O)cc2)cc1 | 4% | 11µM* | ? | . | . | .
COC1=C/C(=C/c2c(N)n3c(nc2=O)sc2cc(S(C)(=O)=O)ccc23)C=CC1=O | ? | 7% | -19% | 35%[7.67 µM] | . | -14%
O=C(OC1Cc2c(O)cc(O)cc2OC1c1cc(O)c(O)c(O)c1-c1c(C2Oc3cc(O)cc(O)c3CC2O)cc(O)c(O)c1O)c1cc(O)c(O)c(O)c1 (stereo not given) | 18µM* | ? | 13µM*[quencher] | . | . | 8.9µM*
Cc1ccc(NC(=S)N=Nc2c(O)[nH]c3ccccc23)cc1 | ? | ? | ? | -46% | . | 8%
COc1cccc(-c2nnn(CC(=O)O)n2)c1 | -5% | -2% | -1% | -7%[46.1 µM] | -91* | 13%
CCCC1=NN2C(=N)/C(=C\c3ccc(SCc4ccco4)o3)C(=O)N=C2S1 | 10µM* | -12% | -27% | -8%[46.1 µM] | -27 | ?
CCC(C)Oc1cccc(C(=O)Nc2ccccc2N2CCOCC2)c1 (stereo not given) | -15% | 13% | -11% | -26%[46.1 µM] | -87* | -7%
COC(=O)CCC(=O)OC1(C)C(=O)C2=CN(C(CO)CO)C(c3ccc(OC)cc3)=CC2=C(Br)C1=O (stereo not given) | 4µM* | ? | -21%[11.6 µM] | -1% | . | 5µM*
Cn1cc(/C=C2\SC(=S)N(NC(=O)c3ccccc3)C2=O)c2ccccc21 | ? | 25µM* | 24% | -22% | -17 | 1%
CN(C)c1ccc(NC(=O)Cn2cc(S(=O)(=O)Cc3ccccc3Cl)c3ccccc32)cc1 | ? | 17% | 11µM*[quencher] | . | . | .
CCOC(=O)c1ccc(NC(=O)CC2C(=O)N(c3ccc(F)cc3)C(=O)N2Cc2ccc(C)cc2)cc1 (stereo not given) | 0% | ? | ? | . | . | .
Cc1cccc(N2CCN(CCCNC(=O)c3sc4ncccc4c3-n3cccc3)CC2C)c1 (stereo not given) | -4% | -2% | -5% | . | . | .
O=C(O)CSc1nc2ccccc2[nH]1 | -2% | 4% | -1% | -3%[46.1 µM] | 39 | -6%
CCOc1ccc(C(=O)N/N=C/c2ccc(-c3ccc(S(=O)(=O)Nc4ncccn4)cc3)o2)cc1 | ? | -1% | -19% | -16%[46.1 µM] | 4 | ?
Cc1cccc(OCC(=O)Nc2cccc(C(=O)OCc3cc(=O)n4c(C)csc4n3)c2)c1 | ? | -10% | -19% | . | . | .
O=C(CN1C(=O)/C(=C\C=C\c2ccccc2)SC1=S)Nc1ccc(F)cc1 | 12% | 4% | 13% | -28% | -15 | 2%
CCOC(=O)N1CCN(c2c(F)cc3[nH]c(=S)[nH]c3c2Br)CC1 | -16% | 7% | -18% | -12%[46.1 µM] | 28 | 8%

Bioassay records from PubChem.
